# NTMT1 inh = NTMT1 methyltransferase inhibition | Q9BV86 | Potency, µM (top dose mostly 114 µM), inactives show top-dose activity change, negative = inhibition, usual class: inhibitors | 59,000 tested, 2.5% active | AID 1645870 | NTMT1 MTase-Glo SAH luminescence, purified enzyme;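 also: potency is read from the fitted curve at half-maximal effect; plate controls were DMSO vehicle for no effect and no enzyme for full effect; nearly all actives have a fitted effect of over 65% in size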
# GALC G270D act = raises human GALC G270D mutant activity in cells. Potency, µM (doses to about 57.5 µM), most hits filed as activators. 45,000 tested, 0.1% active. 145M-Twi-hGALC-G270D cells (Twitcher mouse brain line with human GALC G270D), HMU-beta-Gal fluorescence, 48 h. AID 1159614; also: potency is read from the fitted curve at half-maximal effect; 0% is about no effect; nearly all actives have a fitted effect of over 65% in size
# Target sequence (P54803 whole entry G286D): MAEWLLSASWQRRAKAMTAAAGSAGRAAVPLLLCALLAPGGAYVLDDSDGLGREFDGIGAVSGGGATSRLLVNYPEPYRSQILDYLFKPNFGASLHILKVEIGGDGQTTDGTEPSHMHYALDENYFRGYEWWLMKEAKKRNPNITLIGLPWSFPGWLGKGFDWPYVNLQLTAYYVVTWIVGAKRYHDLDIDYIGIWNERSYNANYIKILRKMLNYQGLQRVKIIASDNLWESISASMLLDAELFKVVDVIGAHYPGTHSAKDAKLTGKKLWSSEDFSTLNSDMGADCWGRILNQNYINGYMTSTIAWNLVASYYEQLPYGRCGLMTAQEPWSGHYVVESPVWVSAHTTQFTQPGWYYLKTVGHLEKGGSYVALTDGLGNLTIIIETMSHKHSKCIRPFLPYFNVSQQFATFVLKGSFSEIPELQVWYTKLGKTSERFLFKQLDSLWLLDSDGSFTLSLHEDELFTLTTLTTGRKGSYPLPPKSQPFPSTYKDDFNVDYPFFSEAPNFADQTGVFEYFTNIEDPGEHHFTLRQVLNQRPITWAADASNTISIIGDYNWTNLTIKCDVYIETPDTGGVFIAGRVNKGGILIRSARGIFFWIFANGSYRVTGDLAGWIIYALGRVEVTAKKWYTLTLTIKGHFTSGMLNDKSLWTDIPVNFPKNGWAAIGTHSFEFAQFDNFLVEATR
#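 Live 145M-Twi cells (Twitcher mouse brain-derived, GALC-null) stably expressing human GALC-G270D, with a wild-type GALC line, were compound-treated. Residual GALC activity was then read as fluorescence from 0.1 mM final HMU-β-gal at pH 5.2; higher signal means activation.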
# GALK inhibitor = GALK (human) enzyme inhibition. P51570. recombinant GALK, Kinase-Glo ATP luminescence, 1 h. Potency, µM (series often up to 57.5 µM), inactives show at the highest dose activity, negative = inhibition, hits mostly inhibitors. 44,000 tested, under 10 active;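 also: plate controls were full GALK reaction for no effect and reaction lacking GALK for full effect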
#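 Reactions with and without enzyme served as controls. GALK at 5 nM phosphorylates 100 uM galactose using 35 uM ATP (HEPES pH 8.0, Mg2+) for 1 h at RT, with luminescence read 10 min after adding Kinase-Glo Plus.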
# FH mod = Identification of activators of human fumarate hydratase by quantitative high-throughput screening. Fumarate hydratase, mitochondrial (Homo sapiens), P07954. FH coupled MDH/diaphorase resazurin fluorescence, 15 min. Potency, µM (doses to about 79.9 µM), for the others: at the highest dose activity change, negative = inhibition, most hits filed as inhibitors. 54,000 tested, 0.22% active. AID 1347055, 2019; also: potency is read from the fitted curve at half-maximal effect; % is scaled to controls: 0 for no effect and ±100 for the full control effect; the screen sought activators but most active calls are inhibition curves; nearly all actives have a fitted effect of over 45% in size
# B2AR arrestin ag = agonists recruiting beta-arrestin to human beta2-adrenergic receptor; P07550; 44,000 tested, under 10 active; HTLA Tango cells, beta-arrestin recruitment, luciferase luminescence, 18 h; Potency, µM (series often up to 46.1 µM), hits mostly activators;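 also: potency is read from the fitted curve at half-maximal effect; 0% = DMSO and full agonism = EC100 isoproterenol or metaproterenol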
#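 Tango cells (recombinant beta2-AR, beta-arrestin, tTA-driven luciferase), 1500/well in DMEM 1% FBS, treated 18 h at 37 °C with compounds up to 46 µM; luciferin mix added, luminescence read after 15 min; %activity curves fitted and curve-classed.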
# PTAP-TSG101 blk = inhibitors of HIV-1 PTAP binding to human TSG101, validation; Fluorescence polarization, FITC-PTAP peptide/Tsg101, 20 min; AID 1347069; Potency, µM (series often up to 115 µM), actives largely listed as inhibitors; Q99816; 44,000 tested, under 10 active; also: potency is read from the fitted curve at half-maximal effect; 0% is about no effect
#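 Fluorescence polarization binding of Tsg101 binding domain (10 uM final) to FITC-labeled PTAP-motif peptide (50 nM final) in HEPES pH 7.5/NaCl/Tween 20/EDTA/TCEP buffer; 20 min at r.t. Actives by curve class, <25 µM, efficacy <60% inhibition.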
# * hit, by the source's call; i = inactive; ? = inconclusive; · = no result shown; ! = a repeat was not active; [ ] = remark or other dose. Many of the other results were omitted from the sample, so hits are more common in it than they were. Calls follow the shape of the dose curve; as a rule, active = well fitted curve in the direction sought with a large enough effect; inconclusive = small, poorly fitted or top-dose-only effect, or another doubt; inactive = no such curve, though single readings can be large; an effect the other way counts as inactive or inconclusive.
SMILES,NTMT1 inh,GALC G270D act,GALK inhibitor,FH mod,B2AR arrestin ag,PTAP-TSG101 blk
C[C@H](NCc1ccc(OCc2cccc(F)c2)cc1)C(N)=O,-18%[57.5 µM],·,·,-2%[53.3 µM],·,·
C=CC(=O)N1CCC(CNc2ncnc(N)c2-c2ccc(Oc3ccccc3)cc2)CC1,3%,·,·,·,·,·
Cc1ccc(-c2ccc(=O)n(CC(=O)NCCCc3ccccc3)n2)cc1,7%,·,·,·,·,·
COCCNC(=O)c1ccc2nc(CCc3ccccc3)oc2c1,89µM*,i,2%,1%,i,i
CCc1c(C)c2ccc3c(c2oc1=O)CN(Cc1ccccc1)CO3,-7%,25µM*,0%,2%,i,i
Cn1cncc1[C@@](N)(c1ccc(Cl)cc1)c1ccc2c(c1)c(-c1cccc(Cl)c1)cc(=O)n2C,22µM*!,·,·,-2%[53.3 µM],·,·
N[C@@H](CCC(=O)O)C(=O)N[C@@H](Cc1c[nH]c2ccccc12)C(=O)O,8%,·,·,·,·,·
COc1cc(C(CC(=O)Nc2ccc(C)c(F)c2)N2Cc3ccccc3C2=O)cc(OC)c1OC (stereo unspecified),5%,i,3%,3%,i,i
O=C(Nc1ccc(-n2nc(C(F)(F)F)cc2C(F)(F)F)cc1)c1ccncc1F,-4%[57.5 µM],·,·,2%,·,·
Cc1cccn2c(=O)cc(CSc3nnc(NC(=O)COc4ccccc4)s3)nc12,40µM*,i,0%,-29%,i,i
Cc1ccc(CNC(=O)c2ccc3c(c2)c(C)c(C)n3Cc2ccccc2)o1,22µM*,i,5%,-27%,i,i
CCOC(=O)c1nn(-c2ccccc2)c(=O)c2c(N)scc12,50µM*,·,·,·,·,·
O=C(CC1Nc2cccc3cccc(c23)NC1=O)Nc1ccc(F)cc1 (stereo unspecified),-20%,i,1%,-23%,i,i
CCOC(=O)c1ccc2c(c1)c(C(C)=O)c(C)n2-c1ccc(OC)cc1,-2%,·,·,·,·,·
CC(C)(C)OC(=O)N1CCC(c2c(C(=O)N3CCCCC3)cnn2-c2cccc(F)c2)CC1,2%,10µM*,-1%,-20%,i,i
Oc1cccc2cc(-c3ccccc3)cnc12,-1%[57.5 µM],·,·,·,·,·
O=C(c1ccc(-c2ccc(Cl)cc2)o1)N(Cc1ccccn1)c1ccc(N2CCNCC2)cc1,?,·,·,6%,·,·
CCOc1ccc(Nc2ncnc3c2nc2n3CCCC2)cc1,?,i,3%,-6%,i,i
Cc1c(C(=O)Nc2cccc(C(F)(F)F)c2)sc2nc3n(c(=O)c12)CCCC3,8%,i,-5%,-11%,i,i
Cn1cnc(S(=O)(=O)N2CCC(C(=O)N3CCN(c4cccc(C(F)(F)F)c4)CC3)CC2)c1,-5%,i,3%,-21%,i,i
COc1cc(OC)c(NC(=O)NCc2cccn2Cc2ccccc2)cc1Cl,0%,i,1%,-31%,i,i
O=C(Nc1ccc2oc(-c3cccnc3)nc2c1)c1ccc(-c2cccc(Cl)c2)o1,25µM*,i,-2%,2%,i,i
COc1cc2c(Nc3ccc(Cl)c(Cl)c3F)ncnc2cc1OCC1C[C@@H]2CN(C)C[C@@H]2C1 (stereo partly specified),11µM*,·,·,-25%,·,·
CC(=O)c1c(C)cc(O)cc1O[C@@H]1O[C@H](CO)[C@@H](O)[C@H](O)[C@H]1O,-10%[29.8 µM],·,·,-2%[53.3 µM],·,·
CC1(C)CC[C@]2(C(=O)O)CC[C@]3(C)C(=CCC4[C@@]5(C)CC[C@H](O[C@H]6O[C@H](C(=O)O)[C@@H](O)[C@H](O[C@@H]7O[C@H](CO)[C@H](O)[C@H](O)[C@H]7O)[C@H]6O)C(C)(C)C5CC[C@]43C)[C@@H]2C1 (stereo partly specified),-3%[12.6 µM],·,·,4%[20.6 µM],·,·
SMILES,NTMT1 inh,GALC G270D act,GALK inhibitor,FH mod,B2AR arrestin ag,PTAP-TSG101 blk
O=C(NC1CCCc2c1cnn2-c1ccc(F)cc1F)c1ccccc1 (stereo unspecified),79µM*!,·,·,·,·,·
O=C1NC(=O)/C(=C\c2ccc3nccc(-c4ccncc4)c3c2)S1,?,·,·,25µM*,·,·
CCOC(=O)c1cnc2ccc(-c3cncc(NS(=O)(=O)c4ccccc4)c3)cn12,28µM*,·,·,23%,·,·
Clc1cccc(-c2ccc3ncnc(NCc4cccs4)c3c2)c1,-23%,·,·,·,·,·
CCCCCCCCc1ccc(CCC(N)(CO)CO)cc1,45µM*!,·,·,7%,·,·
Cc1cccc(C=NNc2cc(N3CCOCC3)nc(OCCc3ccccn3)n2)c1,22µM*,·,·,6%[53.3 µM],·,·
N#Cc1c(Oc2ccc(F)c(NC(=O)Cc3cccc(C(F)(F)F)c3)c2)ccc2nc(NC(=O)C3CC3)sc12,21%,·,·,-12%,·,·
CCOc1ccc(C2Nc3c(C)cccc3-c3cc(C)nn32)cc1 (stereo unspecified),4%,25µM*,2%,?,i,i
Cc1ccc(CCNC(=O)c2cc3c(s2)-c2c(C)cccc2OC3)cc1,89µM*,i,3%,-32%,i,i
CC1(C)CC[C@]2(C(=O)O)CC[C@]3(C)C(=CCC4[C@@]5(C)C[C@@H](O)[C@H](O)[C@@](C)(CO)C5CC[C@]43C)[C@@H]2[C@@H]1O (stereo partly specified),21%[29.8 µM],·,·,-3%[53.3 µM],·,·
Cc1cccc(Cn2c(-c3ccccc3)nc3ccccc32)c1,-2%,i,6%,-19%,i,i
CC(C)(C)C[C@H]1N[C@@H](C(=O)NC2CCC(O)CC2)[C@H](c2cccc(Cl)c2F)[C@@]12C(=O)Nc1cc(Cl)ccc12 (stereo partly specified),24%,·,·,·,·,·
CC(C)=C1C[C@@]2(C)C(=CC1=O)CC[C@@H](OC(=O)/C(C)=C/CO)[C@@H]2C,5%[29.8 µM],·,·,5%[53.3 µM],·,·
CC1(C)OB(c2ccc(O)c3ncc(N4CCNCC4)cc23)OC1(C)C,79µM*,·,·,·,·,·
CCC(=C(c1ccccc1)c1ccc(OCCN(C)C)cc1)c1ccccc1,19µM*,·,·,-6%[53.3 µM],·,·
Cc1cc(=O)c2c(O)c3c(O)cc(=O)c4c3c3c(cc(O)c1c23)C(C)(C)C=4O,3.5µM*!,i,·,-2%[53.3 µM],·,·
[O-][n+]1cccc(-c2nc3c(Cl)cccc3cc2[C@@H](Nc2ncnc3cccnc23)C(F)(F)F)c1,-1%,·,·,·,·,·
O=C(NC1CCCc2c1cnn2CCO)c1ccccn1 (stereo unspecified),12%,·,·,·,·,·
COc1cc2nc(-c3cc(F)ccc3O)nc(N[C@@H]3CNC[C@H]3C(C)(C)O)c2cc1OC,28µM*,·,·,-8%,·,·
O=C1NS(=O)(=O)C(c2ccccc2)C1c1ccccc1 (stereo unspecified),11%,·,·,·,·,·
Cc1cccc(Cn2c(C)c(C)c3cc(C(=O)NCc4ccc(C)o4)ccc32)c1,-21%,i,-1%,?,i,i

# Assay outcomes deposited in PubChem BioAssay by National Center for Advancing Translational Sciences (NCATS).
